Reference: PubChem BioAssay (NCATS)
Inconclusive results are not listed. Activity calls are given as the source filed them. Calls come from the whole dose curve; as a rule, active = well fitted inhibition curve with a large enough effect; inconclusive = small, poorly fitted or top-dose-only effect; inactive = flat fitted curve, though single readings scatter.

Each compound was assayed against Dual specificity protein kinase CLK4 (Homo sapiens) (UniProt Q9HAZ1) (assay: qHTS Assay for Inhibitors of CDC-like Kinase 4 (ADP-FP Assay) (AID 1795; note: nearly all actives have a fitted effect of over 60% in size)). Conditions: Transcreener ADP fluorescence polarization; series mostly up to 50 µM.
Protocol: NIH Molecular Libraries Probe Production Centers Network [MLPCN] NIH Chemical Genomics Center [NCGC] MLPCN Grant: 1R03MH084827-01 Assay Submitter (PI): Tom Misteli NCGC Assay Overview: Clk4 (Invitrogen cat # PV3839) was assayed using ATP and the RS repeat peptide (AnaSpec cat # 61722) as substrates using Transcreener (trade mark), a competitive fluorescence polarization (FP) assay. For the present assay, we used the Orange TranscreenerTM ADP2 (BellBrooks Labs, Madison, Wis) detection system to monitor ADP production in the kinase reaction. […] This allows the ADP tracer to freely rotate leading to a decrease in the observed FP value. The amount of ADP produced can then be calculated using a calibration curve. The positive control for the assay was TG003 (Sigma-Aldrich, cat # 300801-52-9) which is a Clk4 inhibitor [2].
NCGC Assay Protocol Summary: Two uL/well of substrate-buffer solution (100 uM RS peptide, 1 uM ATP, 25 mM Tris pH7.5, 10 mM MgCl2, 0.5 mM EGTA, 2.5 mM DTT, 0.01% Triton X-100 final concentration) was dispensed into 1,536-well assay plates (Greiner, solid black medium-binding plates) with Aurora Discovery BioRAPTR Flying Reagent Dispenser (FRD; Beckton-Dickenson). Using a Kalypsys pin tool equipped with a 1,536-pin tool, 23 nL of compound solution was transferred to the assay plate. Two uL/well Clk4-buffer solution (6.25 nM Clk4, 25 mM Tris pH 7.5, 10 mM MgCl2, 0.5 mM EGTA, 2.5 mM DTT, 0.01% Triton X-100, final concentration) was then added using the FRD yielding a total kinase reaction volume of 4 uL/ well. Then 4 uL/well of detection mixture (4 nM orange fluorescent tracer, 1 ug/mL ADP antibody, final concentration) was then added after an hour and the polarization signal was measured using the EnVision plate reader (PerkinElmer, Waltham, MA) after 30 min of room temperature incubation using the following filters and program settings: BODIPY TMR FP dual Enh mirror (barcode 682); BODIPY-TMR 531 (barcode 105) excitation; BODIPY-TMR FP P/S polarized 595 nm filters (barcodes 210 and 211, respectively); 100% light; 150 flashes; 1.35 G-factor; Detector gains were 685 for the 1st detector; 630 for the 2nd detector.
Potency is the fitted concentration of half-maximal effect.

Chain of Dual specificity protein kinase CLK4 (Homo sapiens) (Q9HAZ1 whole entry, looked up): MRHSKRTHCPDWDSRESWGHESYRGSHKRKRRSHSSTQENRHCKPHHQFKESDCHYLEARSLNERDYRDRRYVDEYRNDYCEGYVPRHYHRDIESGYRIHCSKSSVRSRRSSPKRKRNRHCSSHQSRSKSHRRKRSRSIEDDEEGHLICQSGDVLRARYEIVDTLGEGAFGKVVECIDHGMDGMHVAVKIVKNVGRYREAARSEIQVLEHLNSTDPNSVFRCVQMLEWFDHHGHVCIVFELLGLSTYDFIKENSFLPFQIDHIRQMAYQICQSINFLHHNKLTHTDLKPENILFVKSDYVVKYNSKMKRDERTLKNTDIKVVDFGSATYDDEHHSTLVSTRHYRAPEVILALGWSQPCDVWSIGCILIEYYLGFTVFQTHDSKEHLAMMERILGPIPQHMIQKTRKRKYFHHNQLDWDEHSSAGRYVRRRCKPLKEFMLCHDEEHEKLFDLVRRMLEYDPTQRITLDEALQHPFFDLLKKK

Potency, inactive:
COc1cccc(Cn2c(=O)c(CCc3ccccc3)nc3cnc(N4CCN(C)CC4)nc32)c1
N#CCCn1c(=O)c(-c2cccc(C#N)c2)nc2cnc(Oc3cccc(Cl)c3)nc21
Cc1cccc(CNc2ncncc2-c2ccccc2CN(C)C)c1
COCCn1c(=O)c(CCc2ccccc2)nc2cncnc21
COc1ncc2nc(-c3ccccc3)c(=O)n(CCc3ccccc3)c2n1
CN(C)c1ccc(-c2cncnc2NCCc2cnc[nH]2)cc1
CN1CCN(c2ncc3nc(-c4cn(C)c5ccccc45)c(=O)n(C[C@H]4CCCO4)c3n2)CC1
COc1ncc2nc(-c3cccs3)c(=O)n(CCC#N)c2n1
COCCn1c(=O)c(-c2cccs2)nc2cnc(Oc3ccccc3)nc21
COc1ccc2[nH]cc(CCNc3ncncc3-c3ccccc3C(F)(F)F)c2c1
O=c1c(-c2ccccc2)nc2cncnc2n1Cc1ccccc1
CNc1ncncc1-c1ccccc1CN(C)C
COc1cccc(-c2cncnc2NCCN2CCOCC2)c1
COCCn1c(=O)c(CCc2ccccc2)nc2cnc(Oc3ccccc3)nc21
O=c1c(CCc2ccccc2)nc2cnc(Nc3ccccc3)nc2n1C[C@H]1CCCO1
CN(C)c1ncc2nc(CCc3ccccc3)c(=O)n(CCc3ccccc3)c2n1
Cn1c(=O)c(-c2ccc(Cl)cc2)nc2cncnc21
COCCn1c(=O)c(-c2ccc(F)cc2)nc2cnc(Oc3ccccc3)nc21
CN(C)c1ncc2nc(CCc3ccccc3)c(=O)n(CCC#N)c2n1
COc1ccc2[nH]cc(CCNc3nc(-c4c(C)noc4C)nc4ccccc34)c2c1
O=c1c(-c2ccccc2)nc2cnc(N3CCOCC3)nc2n1CCc1ccccc1
CN(C)c1ncc2nc(-c3ccccc3)c(=O)n(C)c2n1
COc1ccc(Oc2ncc3nc(-c4ccccc4)c(=O)n(C[C@H]4CCCO4)c3n2)cc1
COc1ccccc1CNc1cc(-c2ccccc2CN(C)C)ncn1
Cc1nc2cnc(Oc3cccc(Cl)c3)nc2n(Cc2ccc(F)cc2)c1=O
COc1ccc(CNc2ncncc2-c2ccccc2OC)c(OC)c1
COCCn1c(=O)c(-c2cc(F)cc(F)c2)nc2cnc(N3CCN(C)CC3)nc21
COc1ccc(CNc2nc(-c3cccnc3)nc3ccccc23)c(OC)c1
Cc1ccccc1-c1ccc2ncnc(NCCN3CCOCC3)c2c1
CCNc1ncc2nc(CCc3ccccc3)c(=O)n(C3CC3)c2n1
COc1cccc(-c2cncnc2NCCc2c[nH]c3ccc(OC)cc23)c1
c1ccc2c(NCCN3CCOCC3)nc(-c3ccoc3)nc2c1
COc1ccccc1-c1nccc(NCc2cccs2)n1

Potency, active:
COc1cccc(-c2nc(N(C)C)c3ccccc3n2)c1 11.2 µM
COc1cccc(-c2ccc3ncnc(NCc4cnc(C)cn4)c3c2)c1 1.41 µM
COc1ccccc1CNc1ncnc2ccc(-c3cccc(NS(C)(=O)=O)c3)cc12 7.08 µM
COc1ccccc1-c1nc(Nc2ccncc2)c2ccccc2n1 14.1 µM
c1cn(-c2ncnc3ccc(-c4ccoc4)cc23)cn1 0.0708 µM
CCNc1ncc2ncc(=O)n(Cc3cccc(OC)c3)c2n1 11.2 µM
c1ccc(Nc2nc(-c3cccnc3)nc3ccccc23)cc1 2 µM
